Here are results for 11 compounds from ChEMBL document CHEMBL1157539, “Thousands of chemical starting points for antimalarial lead identification” (Nature, 2010).

What all share (format): functional
Assay [1] concerns Plasmodium falciparum. The assay can be described thus: GSK_TCMDC: Inhibition of Plasmodium falciparum 3D7 in whole red blood cells, using parasite LDH activity as an index of growth. Test compounds present at 2uM.
The test system of assay [2] is Plasmodium falciparum. The assay can be described thus: GSK_TCMDC: Inhibition of Plasmodium falciparum Dd2 in whole red blood cells, using parasite LDH activity as an index of growth. Test compounds present at 2uM.
The next assay has as its system HepG2. Description: GSK_TCMDC: Percent inhibition of human HepG2 cell line. Test compounds present at 10uM.

The Inhibition is the drop in the measured response relative to a control, in per cent. Higher therefore signals a strong effect.

As for `Br.CCOC(=O)c1cc(Cl)cc(Cl)c1OCCCON1C(=N)N=C(N)NC1(C)C`, the Inhibition in the assay with Plasmodium falciparum [1] is recorded as 93%; in the assay with Plasmodium falciparum [2], 97%; in the assay on HepG2, 70%.

On to `COc1ccc(-c2cccc(CNC3CCN(C)CC3)c2)cc1S(=O)(=O)NCc1ccccc1.O=C(O)C(F)(F)F`, for which the results for the Inhibition with Plasmodium falciparum [1], in the assay with Plasmodium falciparum [2] and in the assay with HepG2 were 90%, 22% and 18%, respectively.

Consider `O=C(O)C(F)(F)F.OC1CCCN(Cc2ccc(-c3ccc(-c4nc5cc(F)ccc5[nH]4)s3)cc2)C1` (stereo not drawn), for which the Inhibition in the assay on Plasmodium falciparum [1] was found to be 100%; with Plasmodium falciparum [2] it was 99%; with HepG2, 40%.

Regarding `O=C(Nc1ccc(C(F)(F)F)cc1)c1cc(Br)cnc1NCCCn1ccnc1`, the Inhibition in the assay with Plasmodium falciparum [1] worked out at 99%; in the assay on Plasmodium falciparum [2], 98%; in the assay with HepG2, 32%.

For the compound `COc1ccc2ncc(F)c(CCN3CCC(NCc4cc5c(cn4)OCCS5)CC3)c2c1.Cl`, the Inhibition was found to be 89% with Plasmodium falciparum [1], 40% in the assay on Plasmodium falciparum [2] and 4% in the assay on HepG2.

Consider `CCCCNC(=O)c1[nH]c2c(NC(=O)COc3ccccc3)cccc2c1-c1cccc(NC(=O)C(N)CO)c1` (stereo not drawn), for which the Inhibition came to 87% with Plasmodium falciparum [1], 0% in the assay with Plasmodium falciparum [2] and 11% in the assay on HepG2.

Take `O=[N+]([O-])c1c(O)nc2c(c1O)CCC2`: the Inhibition worked out at 97% with Plasmodium falciparum [1], 1% with Plasmodium falciparum [2] and 9% in the assay with HepG2.

In the case of `Cc1cc(N[C@@H](CC(C)C)C(=O)NCCc2ccccc2)nc(NCCc2ccc(F)cc2)n1.O=C(O)C(F)(F)F`, the Inhibition in the assay with Plasmodium falciparum [1] amounted to 98%; with Plasmodium falciparum [2] it was 53%; in the assay on HepG2, 12%.

Take `COC(=O)c1ccc2c(-c3nc4ccc(OC)cc4[nH]3)c[nH]c2c1`: the Inhibition in the assay on Plasmodium falciparum [1] is reported as 95%; in the assay on Plasmodium falciparum [2] it was 31%; in the assay with HepG2, 0%.

`Nc1cc2c(C3CCN(CC4CCN(C(=O)/C=C/c5ccc(Cl)c(Cl)c5)CC4)CC3)c[nH]c2cn1`: the Inhibition stood at 100% with Plasmodium falciparum [1], 94% in the assay on Plasmodium falciparum [2] and 0% in the assay on HepG2.

As to `C=CCN1C(=O)C(=Cc2cc(Br)ccc2O)SC1=Nc1ccccc1`, the Inhibition in the assay on Plasmodium falciparum [1] worked out at 96%; with Plasmodium falciparum [2], 55%; with HepG2, 0%.
